Growth data for eight compounds are collected here from PubChem BioAssay (NCI).

Test systems include NCI-H23 lung; NCI-H226 lung; NCI-H322M lung; HOP-62 NSCLC; HOP-92 NSCLC; NCI-H522 lung; A549/ATCC NSCLC; 786-0 renal; COLO 205 colon; DU-145 prostate; K-562 leukemia; MALME-3M melanoma; MDA-MB-231 breast; RXF 393 renal; SF-268 CNS; SF-295 CNS; SF-539 CNS; UACC-257 melanoma; M14 melanoma; NCI-H460 lung.
What all share (experiment): NCI-60 one-dose screen, 48 h (100 = growth as untreated, 0 = no growth, -100 = all killed)
Holding throughout (conditions): 10 µM unless noted

About 83,000 compounds went through this panel and 20% of them were active in at least one assay; those are over-represented in the sample as a whole.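 Percent growth is the endpoint: 0 to 100 indicates growth inhibition (40 means 60% inhibition), 0 means no net growth, and negative values indicate cell death.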 Values without a mark were called inactive. Activity calls are given as the source filed them. The calls were made as follows: active = growth percent below 10; inactive = the rest.

For the compound `CN(C)CCn1c(=O)c2ccccc2n2nc3ccccc3c12`, the growth was 87.3% in the assay with NCI-H23 lung; 84.8% with NCI-H226 lung; 85% with NCI-H322M lung; 90.9% in the assay with HOP-62 NSCLC; 99.6% in the assay with HOP-92 NSCLC; 97.4% in the assay with NCI-H522 lung. For the same compound, the growth was 61.2% in the assay on A549/ATCC NSCLC; 93.9% in the assay on 786-0 renal; 57.2% in the assay on COLO 205 colon; 101% in the assay with DU-145 prostate; 86.5% with K-562 leukemia; 92.4% in the assay on MALME-3M melanoma. Besides, the growth was 90.8% with MDA-MB-231 breast; 74.3% in the assay with RXF 393 renal; 98.6% in the assay with SF-268 CNS; 75% in the assay on SF-295 CNS; 87.9% in the assay on SF-539 CNS; 105% with UACC-257 melanoma. The growth in the assay with M14 melanoma is 92.1%.
Consider `CC1SC(c2ccccc2O)N(NC(=O)CCC(=O)c2nc3ncccc3[nH]2)C1=O` (stereo unspecified), for which the growth in the assay with NCI-H23 lung is 86.5%; with NCI-H226 lung it was 80.7%; in the assay with NCI-H322M lung, 93.4%; in the assay with HOP-62 NSCLC, 87.8%; with HOP-92 NSCLC it was 79.2%; with NCI-H522 lung, 95.5%. The growth in the assay on A549/ATCC NSCLC is 96.2%; with 786-0 renal, 90.3%; in the assay with COLO 205 colon, 110%; in the assay with DU-145 prostate, 102%; in the assay with K-562 leukemia, 109%; in the assay with MALME-3M melanoma, 94%. The growth in the assay on MDA-MB-231 breast is 103%; in the assay with RXF 393 renal, 96.4%; in the assay with SF-268 CNS, 95.7%; with SF-295 CNS, 96.2%; in the assay with SF-539 CNS, 93.1%; with UACC-257 melanoma it was 99.4%. Also, the growth in the assay with M14 melanoma was 97.6%.
For the compound `Oc1c(CN2CCC(N3CCOCC3)CC2)cc(Cc2cc(CN3CCC(N4CCOCC4)CC3)c(O)c3ncccc23)c2cccnc12`, the growth in the assay on NCI-H23 lung is 40.8%; in the assay on NCI-H226 lung, 2.53% (active); in the assay on NCI-H322M lung, 37.6%; with HOP-62 NSCLC it was 19.4%; in the assay with NCI-H460 lung, 10.5%; with HOP-92 NSCLC it was 41.7%. The growth with A549/ATCC NSCLC was 18.5%; with 786-0 renal, 25.5%; in the assay on COLO 205 colon it was 9.1% (active); with DU-145 prostate, 34.5%; in the assay on K-562 leukemia, 11.1%; in the assay with MALME-3M melanoma, 56.1%. Also, the growth was 8.58% (active) in the assay on MDA-MB-231 breast; 53.5% with RXF 393 renal; 25.5% in the assay with SF-268 CNS; -21.1% (active) in the assay on SF-295 CNS; 6.51% (active) in the assay with SF-539 CNS; 64.5% in the assay with UACC-257 melanoma. Besides, in the assay with M14 melanoma, the growth is 11.3%.
Turning to `Cc1cccc(NC(=O)N/C(N)=N/c2nc3ccccc3s2)c1`, the growth in the assay with NCI-H23 lung is 40.9%; in the assay with NCI-H226 lung, 53.7%; in the assay on NCI-H322M lung, 47.7%; with HOP-62 NSCLC, 30.3%; with HOP-92 NSCLC, 62.7%; with NCI-H522 lung, 16%. The growth in the assay on A549/ATCC NSCLC is 45.9%; in the assay on 786-0 renal, 38.6%; in the assay on COLO 205 colon it was 16.9%; in the assay with DU-145 prostate, 34.6%; in the assay with K-562 leukemia, 18.1%; with MALME-3M melanoma, 50.7%. For the same compound, the growth with MDA-MB-231 breast was 58.8%; in the assay on RXF 393 renal, 26.3%; in the assay with SF-268 CNS it was 54.2%; in the assay with SF-295 CNS, 49.1%; in the assay on SF-539 CNS, -3.23% (active); in the assay on UACC-257 melanoma it was 55%. In addition, the growth in the assay with M14 melanoma was 16.5%.
In the case of `CC1=C2CC/C(C)=C/CC[C@]3(C)O[C@H]3CC/C(C)=C/[C@H]2OC1`, the growth in the assay with NCI-H23 lung was 97.3%; in the assay on NCI-H226 lung, 109%; with NCI-H322M lung, 101%; in the assay with HOP-62 NSCLC, 107%; in the assay on HOP-92 NSCLC it was 94.6%; in the assay on NCI-H522 lung it was 87%. Further, the growth in the assay on A549/ATCC NSCLC is 90.5%; with 786-0 renal, 92%; with COLO 205 colon, 104%; in the assay with DU-145 prostate, 110%; in the assay with K-562 leukemia, 87.5%; in the assay with MALME-3M melanoma, 112%. In addition, the growth was 96.5% in the assay with MDA-MB-231 breast; 126% in the assay on RXF 393 renal; 105% in the assay with SF-268 CNS; 91% in the assay with SF-295 CNS; 95.1% in the assay with SF-539 CNS; 98.3% in the assay with UACC-257 melanoma. Further, the growth with M14 melanoma was 103%.
`CCCc1cc(=O)oc2c(C(=O)CC(C)C)c(O)c(CC=C(C)C)c(O)c12`: the growth in the assay on NCI-H23 lung was -29.1% (active); with NCI-H226 lung, 23.5%; in the assay with NCI-H322M lung, 22.3%; in the assay with HOP-62 NSCLC, 51.1%; in the assay with HOP-92 NSCLC, -25.5% (active); in the assay with NCI-H522 lung, 16%. Also, the growth in the assay on A549/ATCC NSCLC was 23.8%; in the assay with 786-0 renal, 29.2%; in the assay with COLO 205 colon, 50.3%; in the assay with DU-145 prostate, 31.3%; in the assay with K-562 leukemia, 14.3%; in the assay on MALME-3M melanoma, -6.82% (active). The growth in the assay on MDA-MB-231 breast is -15.9% (active); in the assay on RXF 393 renal, 27.3%; in the assay with SF-268 CNS it was 26.5%; with SF-295 CNS, 17.8%; in the assay with SF-539 CNS, 42.2%; with UACC-257 melanoma, 22.7%. For the same compound, the growth in the assay with M14 melanoma is 33.6%.
On to `COc1ccc(N=C2NN=C(c3c[nH]c4ccccc34)CS2)cc1OC`, for which the growth with NCI-H23 lung was 67.7%; in the assay with NCI-H226 lung, 80.6%; in the assay on NCI-H322M lung, 70%; with HOP-62 NSCLC it was 50.5%; with NCI-H460 lung it was 26.9%; in the assay with HOP-92 NSCLC, 19.6%. The growth in the assay with A549/ATCC NSCLC was 55%; in the assay on 786-0 renal, 54.8%; in the assay with COLO 205 colon, 57.9%; in the assay with DU-145 prostate it was 65.9%; with K-562 leukemia, 36.6%; with MALME-3M melanoma, 69.3%. Besides, the growth in the assay with MDA-MB-231 breast is 55.4%; in the assay with RXF 393 renal, 68.6%; in the assay with SF-268 CNS, 56.2%; in the assay with SF-295 CNS it was -31.9% (active); with SF-539 CNS it was 51.8%; in the assay on UACC-257 melanoma it was 77.4%. Besides, the growth in the assay with M14 melanoma is 34%.
Turning to `O=C(/C=C/c1ccccc1)N(C1CCCCC1)C1CCCCC1`, the growth in the assay with NCI-H23 lung is 74.3%; with NCI-H226 lung it was 84.7%; in the assay on NCI-H322M lung, 105%; with HOP-62 NSCLC, 131%; in the assay with HOP-92 NSCLC it was 84.3%; in the assay with NCI-H522 lung, 70.9%. For the same compound, the growth is 73.8% in the assay on A549/ATCC NSCLC; 82.2% in the assay with 786-0 renal; 99.9% in the assay with COLO 205 colon; 104% in the assay on DU-145 prostate; 81.1% in the assay with K-562 leukemia; 104% in the assay with MALME-3M melanoma. The growth in the assay on MDA-MB-231 breast was 86%; in the assay on RXF 393 renal, 84.7%; with SF-268 CNS, 104%; in the assay on SF-295 CNS it was 78.1%; with SF-539 CNS it was 105%; in the assay on UACC-257 melanoma, 80.7%.
